Results from PubChem BioAssay (Tox21).
Results filed as inconclusive are left out. The source made the active and inactive calls. Unless noted, calls follow the shape of the dose curve; as a rule, active = well fitted curve in the direction sought with a large enough effect in the repeat runs; inconclusive = weak or mixed curves; inactive = no such curve, though single readings can be large; an effect the other way counts as inactive or inconclusive.

How the values were obtained:
[1] = qHTS assay for small molecules that induce genotoxicity in human embryonic kidney cells expressing luciferase-tagged ATAD5 (AID 651632); also: nearly all actives have a fitted effect of over 15% in size
Summary of the method: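 Luminescent reporter readout, HEK293T ATAD5-luc line: 16 hr drug exposure (37C, 5% CO2) followed by Amplite, 30 min RT.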

[2] = qHTS assay for small molecule agonists of the p53 signaling pathway - cell viability (AID 651633; calls by dose curve;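 also: p53RE-bla HCT reporter cells with a stable beta-lactamase p53 reporter; series mostly up to about 83 µM; nearly all actives have a fitted effect of over 30% in size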)
Summary of the method: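 p53RE-bla cells, seeded at 4,000 per well and rested 5 h at 37 C/5% CO2, received compounds in DMSO for 16 h at 37 C. CellTiter-Glo was then added, and luminescence was read after 30 min at room temperature to gauge cytotoxicity.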

[3] = qHTS assay for small molecules that induce genotoxicity in human embryonic kidney cells expressing luciferase-tagged ATAD5 - cell viability (AID 651634; calls by dose curve; also: nearly all actives have a fitted effect of over 25% in size)
Summary of the method: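 Viability read: CellTiter-Fluor fluorescence, 30 min at 37C. Cells: HEK293T, luciferase-tagged ATAD5. Exposure: 15.5 hr, 37C, 5% CO2, compound or DMSO vehicle.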

[4] = qHTS assay for small molecule disruptors of the mitochondrial membrane potential - cell viability (AID 720634; calls by dose curve;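 also: human HepG2 liver cancer cells; series mostly up to about 83 µM; nearly all actives have a fitted effect of over 20% in size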)
Summary of the method: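 HepG2, 1 hr compound, 37 C. ATP luminescence via CellTiter-Glo, 30 min RT, same well as m-MPI.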

[5] = qHTS assay for small molecule disruptors of the mitochondrial membrane potential (AID 720635); also: potency is read from the fitted curve at half-maximal effect
Summary of the method: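 HepG2 cells (2,000/well) attached overnight at 37C, then took compound for 1 hr at 37C, 5% CO2. Mito-MPS dye was added for 30 min; fluorescence was read at 490/535 nm (monomers) and 540/590 nm (aggregates).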

[6] = qHTS assay to test for compound auto fluorescence at 590 nm (red) in HepG2 cells (AID 720674)
Summary of the method: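 Compound auto-fluorescence is scored relative to Rose Bengal sodium, measured at 540/590 nm in live HepG2 cultures after 1 hr compound contact (37 C, 5% CO2).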

[7] = qHTS assay to test for compound auto fluorescence at 535 nm (green) in HepG2 cells (AID 720675)
[8] = qHTS assay to test for compound auto fluorescence at 460 nm (blue) in HEK293 cells (AID 720678)
Summary of the method: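 HEK293 cells (2,000 per well, medium with 10% dialyzed FBS) attached for 4-5 hr at 37C, then received compound and stood overnight at 37C, 5% CO2. Blue fluorescence was read at Ex/Em 405/460 nm and expressed relative to triamterene.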

[9] = qHTS assay to test for compound auto fluorescence at 590 nm (red) in HEK293 cells (AID 720679)
Summary of the method: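 HEK293 cells (2,000/well, medium with 10% dialyzed FBS) attached for 4-5 hr at 37C, received 23 nL compound and were incubated overnight at 37C, 5% CO2. Red fluorescence was then read at 540/590nm Ex/Em, referenced to Rose Bengal sodium.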

[10] = qHTS assay to test for compound auto fluorescence at 535 nm (green) in HEK293 cells (AID 720680)
[11] = qHTS assay to test for compound auto fluorescence at 460 nm (blue) in HEK293 cell free culture (AID 720681)
Summary of the method: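 Test compounds were pinned into cell-free culture medium (DMEM with 10% FBS) and fluorescence was read directly at Ex/Em 405/460 nm. Signals were expressed as fluorescence equivalents of triamterene, with DMSO vehicle as control.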

[12] = qHTS assay to test for compound auto fluorescence at 535 nm (green) in HEK293 cell free culture (AID 720682)
Summary of the method: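 Green-channel intensity (Ex/Em 485/535 nm) was recorded from compound-treated wells containing only DMEM with 10% FBS. Fluorescein provided the equivalency standard.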

[13] = qHTS assay to test for compound auto fluorescence at 590 nm (red) in HEK293 cell free culture (AID 720683)
Summary of the method: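 Tox21 10K library compounds were pinned into cell-free DMEM with 10% FBS and fluorescence was read at excitation 540 nm. Activity is expressed as Rose Bengal sodium equivalency.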

[14] = qHTS assay to test for compound auto fluorescence at 590 nm (red) in HepG2 cell free culture (AID 720684)
Summary of the method: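 Red fluorescence (540 nm excitation, 590 nm emission) was measured after compound transfer into cell-free MEM supplemented with 10% FBS. Values are equivalencies against Rose Bengal sodium.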

[15] = qHTS assay to test for compound auto fluorescence at 460 nm (blue) in HepG2 cell free culture (AID 720685)
Summary of the method: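 Compound (23 nL) or DMSO pinned into cell-free MEM with 10% FBS; blue fluorescence read at 405/460 nm excitation/emission, expressed as auto-fluorescence equivalency to triamterene.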

[16] = qHTS assay to test for compound auto fluorescence at 535 nm (green) in HepG2 cell free culture (AID 720686)
[17] = qHTS assay to test for compound auto fluorescence at 460 nm (blue) in HepG2 cells (AID 720687)
Summary of the method: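 Cells (2,000/well in MEM with 10% FBS) attached overnight at 37 C, then were exposed to compound or DMSO for 1 hr at 37 C, 5% CO2. Fluorescence read at Ex/Em 405/460 nm, expressed as triamterene-equivalent signal.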

[18] = target: Glucocorticoid receptor (Homo sapiens) (UniProt P04150); assay: qHTS assay to identify small molecule agonists of the glucocorticoid receptor (GR) signaling pathway (AID 720691; active = well fitted activation curve with a large enough effect in the signal ratio in the repeat runs, not every such curve was filed as active; the % refers to the signal ratio)
Sequence of Glucocorticoid receptor (Homo sapiens) (P04150 whole entry, looked up): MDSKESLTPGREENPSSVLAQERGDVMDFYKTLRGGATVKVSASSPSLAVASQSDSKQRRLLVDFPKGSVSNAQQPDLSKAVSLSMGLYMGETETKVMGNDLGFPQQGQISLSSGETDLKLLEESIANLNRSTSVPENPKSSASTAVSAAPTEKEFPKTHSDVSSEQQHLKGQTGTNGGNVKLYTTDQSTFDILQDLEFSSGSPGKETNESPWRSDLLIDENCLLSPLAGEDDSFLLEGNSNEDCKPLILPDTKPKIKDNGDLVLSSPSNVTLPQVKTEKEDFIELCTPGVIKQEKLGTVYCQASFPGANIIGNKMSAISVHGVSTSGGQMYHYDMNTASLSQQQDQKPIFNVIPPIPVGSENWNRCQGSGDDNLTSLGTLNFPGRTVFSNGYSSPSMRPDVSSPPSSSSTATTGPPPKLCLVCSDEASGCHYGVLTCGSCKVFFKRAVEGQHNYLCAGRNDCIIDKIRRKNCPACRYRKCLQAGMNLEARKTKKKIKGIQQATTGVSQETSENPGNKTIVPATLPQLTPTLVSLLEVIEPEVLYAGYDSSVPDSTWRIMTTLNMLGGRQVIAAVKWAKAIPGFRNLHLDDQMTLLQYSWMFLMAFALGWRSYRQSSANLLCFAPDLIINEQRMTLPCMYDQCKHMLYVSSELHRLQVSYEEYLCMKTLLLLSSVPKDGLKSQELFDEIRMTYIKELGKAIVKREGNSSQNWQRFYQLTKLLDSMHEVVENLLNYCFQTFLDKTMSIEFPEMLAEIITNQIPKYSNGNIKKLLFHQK
Summary of the method: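 qHTS in GR-bla HeLa cells: 4 h settling at 37 C/5% CO2, 18 h compound incubation at 37 C, 2 h LiveBLAzer B/G FRET substrate at room temperature, fluorescence intensity measured.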

[19] = target: Glucocorticoid receptor (Homo sapiens) (UniProt P04150); assay: qHTS assay to identify small molecule antagonists of the glucocorticoid receptor (GR) signaling pathway (AID 720692; active = well fitted inhibition curve with a large enough effect in the signal ratio in the repeat runs, not every such curve was filed as active; the % refers to the signal ratio)
Summary of the method: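 Inhibition of glucocorticoid signalling is measured in HeLa cells with a GRE-controlled beta-lactamase reporter; cells are co-treated with compound and 5 nM dexamethasone (final) for 18 h before FRET substrate readout.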
% is scaled to controls: 0 for no effect and ±100 for the full control effect.

CC1=C(C(=O)O)N2C(=O)[C@@H](NC(=O)[C@H](N)C3=CCC=CC3)[C@H]2SC1
inactive: outcome [1] | outcome [2] | Potency [3] | outcome [4] | Potency [5] | outcome [6] | outcome [7] | outcome [8] | outcome [9] | outcome [10] | outcome [11] | outcome [12] | outcome [13] | outcome [14] | outcome [15] | outcome [16] | outcome [17] | Potency [18] | outcome [19]

CCCCCC(C)O (stereo not given)
inactive: outcome [1] | outcome [2] | Potency [3] | outcome [4] | Potency [5] | outcome [6] | outcome [7] | outcome [8] | outcome [9] | outcome [10] | outcome [11] | outcome [12] | outcome [13] | outcome [14] | outcome [15] | outcome [16] | outcome [17] | Potency [18] | outcome [19]

CO[Si](CCCn1c(=O)n(CCC[Si](OC)(OC)OC)c(=O)n(CCC[Si](OC)(OC)OC)c1=O)(OC)OC
inactive: outcome [1] | outcome [2] | Potency [3] | outcome [4] | Potency [5] | outcome [6] | outcome [7] | outcome [8] | outcome [9] | outcome [10] | outcome [11] | outcome [12] | outcome [13] | outcome [14] | outcome [15] | outcome [16] | outcome [17]

CC(=O)OC(C)=O
inactive: outcome [1] | outcome [2] | Potency [3] | outcome [4] | outcome [6] | outcome [7] | outcome [8] | outcome [9] | outcome [10] | outcome [11] | outcome [12] | outcome [13] | outcome [14] | outcome [15] | outcome [16] | outcome [17] | Potency [18]

CC(S)C(C)S (stereo not given)
inactive: outcome [1] | outcome [2] | Potency [3] | outcome [4] | Potency [5] | outcome [6] | outcome [7] | outcome [8] | outcome [9] | outcome [10] | outcome [12] | outcome [13] | outcome [14] | outcome [15] | outcome [16] | outcome [17] | Potency [18] | outcome [19]

CCC/C=C(\C=O)CC
inactive: outcome [1] | outcome [2] | Potency [3] | outcome [4] | Potency [5] | outcome [6] | outcome [7] | outcome [8] | outcome [9] | outcome [10] | outcome [11] | outcome [12] | outcome [13] | outcome [14] | outcome [15] | outcome [16] | outcome [17] | Potency [18]

C=CCOC(=O)CCCCCC
inactive: outcome [1] | outcome [2] | Potency [3] | outcome [4] | outcome [6] | outcome [7] | outcome [8] | outcome [9] | outcome [10] | outcome [11] | outcome [12] | outcome [13] | outcome [14] | outcome [15] | outcome [16] | outcome [17] | Potency [18] | outcome [19]

CCCCCCCCCCCCCBr
inactive: outcome [1] | outcome [2] | Potency [3] | outcome [4] | outcome [6] | outcome [7] | outcome [8] | outcome [9] | outcome [10] | outcome [11] | outcome [12] | outcome [13] | outcome [14] | outcome [16] | outcome [17]

C=CCN1C[C@H](C(=O)N(CCCN(C)C)C(=O)NCC)C[C@@H]2c3cccc4[nH]cc(c34)C[C@H]21
inactive: outcome [1] | outcome [2] | outcome [4] | outcome [6] | outcome [7] | outcome [8] | outcome [9] | outcome [10] | outcome [11] | outcome [12] | outcome [13] | outcome [14] | outcome [15] | outcome [16] | Potency [18]

CO[C@@]1(NC(=O)Cc2cccs2)C(=O)N2C(C(=O)O)=C(COC(N)=O)CS[C@@H]21
inactive: outcome [2] | Potency [3] | outcome [4] | Potency [5] | outcome [6] | outcome [7] | outcome [8] | outcome [9] | outcome [10] | outcome [11] | outcome [12] | outcome [13] | outcome [14] | outcome [15] | outcome [16] | outcome [17]

CC1(C)CC(OC(=O)CCCCCCCCC(=O)OC2CC(C)(C)NC(C)(C)C2)CC(C)(C)N1
inactive: outcome [2] | Potency [3] | outcome [4] | fluorescence, relative to Rose Bengal [6] 0.031% [at 18.6 µM] | fluorescence, % of fluorescein control [7] -0.0628% [at 18.6 µM] | fluorescence, % of triamterene [8] -0.0282% [at 18.6 µM] | fluorescence, % of fluorescent control [9] 0.252% [at 18.6 µM] | fluorescence, % of fluorescein [10] -0.0999% [at 18.6 µM] | fluorescence, % of fluorescent control [11] -0.182% [at 18.6 µM] | activity change [12] -0.0076% [at 18.6 µM] | fluorescence, % of fluorescent control [13] 0.038% [at 18.6 µM] | fluorescence, % of Rose Bengal [14] 0.143% [at 18.6 µM] | fluorescence, % of fluorescein control [16] -0.17% [at 18.6 µM] | fluorescence, % of fluorescent control [17] -0.0104% [at 18.6 µM] | Potency [18] | outcome [19]
active: Potency [5] 2960 nM

O/N=C/C=N/O
inactive: outcome [2] | Potency [3] | outcome [4] | Potency [5] | outcome [6] | outcome [7] | outcome [8] | outcome [9] | outcome [10] | outcome [11] | outcome [12] | outcome [13] | outcome [14] | outcome [15] | outcome [16] | outcome [17] | Potency [18] | outcome [19]

CO/N=C(/C(=O)N[C@@H]1C(=O)N2C(C(=O)[O-])=C(C[n+]3ccn4ncccc43)CS[C@H]12)c1nsc(N)n1
inactive: outcome [2] | Potency [3] | outcome [4] | Potency [5] | outcome [6] | outcome [7] | outcome [8] | outcome [9] | outcome [10] | outcome [11] | outcome [12] | outcome [13] | outcome [14] | outcome [15] | outcome [16] | outcome [17] | Potency [18] | outcome [19]
